Where “and” joins values, the source holds several entries; their conditions need not be identical. Identical values can stand only once. Results filed as inconclusive are left out. Calls of active or inactive are those of the source. How the source made its calls, unless noted: active means hit-call score of the fitted dose curve at least 0.9, where 1 is the maximum; inactive means score below 0.9.
Experiments:
[1] = read-out: Monocyte Chemoattractant Protein-1 (MCP1), CCL2 (gene 6347); assay: BSK_SAg_MCP1: BioMAP Diversity Plus: SAg Assay for Monocyte Chemoattractant Protein-1 (MCP1) Biomarker Activity (AID 2283090); conditions: primary human HUVEC with PBMC; actives raise or lower the signal
In short: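 MCP-1 levels in the endothelial–PBMC SAg co-culture were quantified by ELISA at 24 h post-dosing; both increases and decreases versus DMSO scored. Cytotoxicity monitored by SRB total protein in parallel cultures.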

[2] = read-out: E-selectin (Homo sapiens) (UniProt P16581); assay: BSK_SAg_Eselectin: BioMAP Diversity Plus: SAg Assay for Eselectin Biomarker Activity (AID 2283091); conditions: primary human HUVEC with PBMC; actives raise or lower the signal
In short: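 Cell-surface E-selectin is read by ELISA at 24 h in the SAg co-culture of HUVEC and PBMC. Curves are fitted in both directions relative to DMSO. Parallel SRB total-protein staining tracks overt toxicity.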

[3] = read-out: Monokine induced gamma interferon (MIG), CXCL9 (gene 4283); assay: BSK_SAg_MIG: BioMAP Diversity Plus: SAg Assay for Monokine induced gamma interferon (MIG) Biomarker Activity (AID 2283092); conditions: primary human HUVEC with PBMC; actives raise or lower the signal
In short: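 ELISA readout of MIG/CXCL9; primary human umbilical vein endothelial cells co-cultured with peripheral blood mononuclear cells; 24 h post-dose; gain/loss fit vs DMSO baseline.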

[4] = BSK_SAg_PBMCCytotoxicity: PBMC Cytotoxicity Assessment in the BioMAP Diversity Plus: SAg Assay (AID 2283093); conditions: primary human HUVEC with PBMC;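 further: PBMC viability measured as Alamar Blue reduction fluorescence at 546/580 nm; fitted both ways against DMSO so a hit may be loss or gain of signal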;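 on AC50: PBMC superantigen activated with SEB plus TSST-1 one hour after compound addition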
In short: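 Compound added to 75,000 PBMC/well for 1 h; SEB and TSST-1 then added at 20 ng/mL final each; 90 h incubation; Alamar Blue 6 h; read 546/580 nm ex/em. Activity fitted bidirectionally relative to DMSO baseline.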

[5] = read-out: Interleukin-8 (IL8), CXCL8 (gene 3576); assay: BSK_SAg_IL8: BioMAP Diversity Plus: SAg Assay for Interleukin-8 (IL8) Biomarker Activity (AID 2283094); conditions: primary human HUVEC with PBMC; actives raise or lower the signal
In short: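 Human umbilical vein endothelial cells co-cultured with PBMC, stimulated with superantigen; IL-8 measured by ELISA 24 h after chemical dosing. Bidirectional fitting versus DMSO; SRB staining in parallel cultures tracks cytotoxicity.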

[6] = BSK_SAg_Proliferation: Cell Proliferation Assessment in the BioMAP Diversity Plus: SAg Assay (AID 2283095); conditions: primary human HUVEC with PBMC
In short: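 Human umbilical vein endothelial cells co-cultured with PBMC; sulforhodamine B total-protein staining (0.1% SRB after 10% TCA fixation, absorbance 560 nm) at 96 h in sub-confluent culture. Fitted bidirectionally against DMSO.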

[7] = BSK_SAg_SRB: Viability Assessment in the BioMAP Diversity Plus: SAg Assay (AID 2283096); conditions: primary human HUVEC with PBMC;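 further: cells read one day after compound addition; hits may be either gain or loss of signal compared with DMSO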
In short: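 Total protein by sulforhodamine B staining, 24 h after dosing, in HUVEC–PBMC co-culture; DMSO-referenced bidirectional fitting.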

[8] = target: Cytochrome P450 2C19 (Homo sapiens) (UniProt P33261); assay: NVS_ADME_hCYP2C19: NovaScreen (NVS) CYP450-related Enzyme Activity (ADME) Assay for human CYP2C19 (AID 2283113; active means hit-call score of the fitted dose curve at least 0.9, where 1 is the maximum;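 further: potency for inhibition seen as loss of fluorescent signal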)
In short: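 Compounds first screened in duplicate at 10 uM, then confirmed in concentration series. Insect-cell-expressed human CYP2C19 turned over a fluorogenic substrate, and fluorescence was read after 1 h. Inhibition taken as signal loss relative to acetonitrile.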

[9] = target: human CYP1A1, CYP1A1 (gene 1543) (UniProt P04798); assay: NVS_ADME_hCYP1A1: NovaScreen (NVS) CYP450-related Enzyme Activity (ADME) Assay for human CYP1A1 (AID 2283100; active means hit-call score of the fitted dose curve at least 0.9, where 1 is the maximum)
human CYP1A1, CYP1A1 (gene 1543), sequence (P04798 whole entry, looked up): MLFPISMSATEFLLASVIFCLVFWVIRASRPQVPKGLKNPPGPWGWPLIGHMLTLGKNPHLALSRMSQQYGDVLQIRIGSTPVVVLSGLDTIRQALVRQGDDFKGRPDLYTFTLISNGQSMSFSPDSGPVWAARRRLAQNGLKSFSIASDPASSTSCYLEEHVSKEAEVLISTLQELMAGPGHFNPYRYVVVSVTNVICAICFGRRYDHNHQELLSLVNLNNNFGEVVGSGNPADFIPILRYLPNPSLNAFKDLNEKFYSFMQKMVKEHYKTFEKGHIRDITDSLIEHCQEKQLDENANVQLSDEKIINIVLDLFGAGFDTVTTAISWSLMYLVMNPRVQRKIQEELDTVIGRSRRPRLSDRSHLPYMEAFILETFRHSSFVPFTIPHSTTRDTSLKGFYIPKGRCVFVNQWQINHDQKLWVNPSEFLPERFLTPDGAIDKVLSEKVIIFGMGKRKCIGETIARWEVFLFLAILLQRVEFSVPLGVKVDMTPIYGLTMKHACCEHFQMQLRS
In short: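 Chemicals were first tested in duplicate at 10 uM, and those passing a 30% inhibition threshold were rerun as concentration series topping at 20 uM. Fluorescence read-out of recombinant enzyme turnover after 1 h, relative to acetonitrile.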

[10] = target: human CYP2C9, CYP2C9 (gene 1559) (UniProt P11712); assay: NVS_ADME_hCYP2C9: NovaScreen (NVS) CYP450-related Enzyme Activity (ADME) Assay for human CYP2C9 (AID 2283108; active means hit-call score of the fitted dose curve at least 0.9, where 1 is the maximum)
human CYP2C9, CYP2C9 (gene 1559), sequence (P11712 whole entry, looked up): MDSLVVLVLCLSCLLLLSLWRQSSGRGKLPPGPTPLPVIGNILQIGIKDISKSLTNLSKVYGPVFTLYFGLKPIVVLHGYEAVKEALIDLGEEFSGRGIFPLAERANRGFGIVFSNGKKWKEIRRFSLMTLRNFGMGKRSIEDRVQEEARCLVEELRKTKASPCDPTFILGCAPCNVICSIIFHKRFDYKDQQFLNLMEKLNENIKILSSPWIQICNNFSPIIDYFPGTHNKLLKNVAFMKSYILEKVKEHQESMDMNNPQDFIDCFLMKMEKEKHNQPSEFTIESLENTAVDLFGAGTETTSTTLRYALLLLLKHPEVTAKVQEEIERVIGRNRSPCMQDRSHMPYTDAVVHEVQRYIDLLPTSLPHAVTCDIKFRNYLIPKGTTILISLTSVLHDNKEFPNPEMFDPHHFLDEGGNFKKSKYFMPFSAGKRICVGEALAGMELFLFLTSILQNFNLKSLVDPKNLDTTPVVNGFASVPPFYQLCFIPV
In short: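 Fluorescence readout of CYP2C9 activity (SF9-expressed human enzyme) at 0.75 h. The primary screen used 10 uM in duplicate, with concentration-response follow-up for actives; acetonitrile was the negative control.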

[11] = target: Cytochrome P450 3A4 (Homo sapiens) (UniProt P08684); assay: NVS_ADME_hCYP3A4: NovaScreen (NVS) CYP450-related Enzyme Activity (ADME) Assay for human CYP3A4 (AID 2283110; active means hit-call score of the fitted dose curve at least 0.9, where 1 is the maximum)
Cytochrome P450 3A4 (Homo sapiens), sequence (P08684 whole entry, looked up): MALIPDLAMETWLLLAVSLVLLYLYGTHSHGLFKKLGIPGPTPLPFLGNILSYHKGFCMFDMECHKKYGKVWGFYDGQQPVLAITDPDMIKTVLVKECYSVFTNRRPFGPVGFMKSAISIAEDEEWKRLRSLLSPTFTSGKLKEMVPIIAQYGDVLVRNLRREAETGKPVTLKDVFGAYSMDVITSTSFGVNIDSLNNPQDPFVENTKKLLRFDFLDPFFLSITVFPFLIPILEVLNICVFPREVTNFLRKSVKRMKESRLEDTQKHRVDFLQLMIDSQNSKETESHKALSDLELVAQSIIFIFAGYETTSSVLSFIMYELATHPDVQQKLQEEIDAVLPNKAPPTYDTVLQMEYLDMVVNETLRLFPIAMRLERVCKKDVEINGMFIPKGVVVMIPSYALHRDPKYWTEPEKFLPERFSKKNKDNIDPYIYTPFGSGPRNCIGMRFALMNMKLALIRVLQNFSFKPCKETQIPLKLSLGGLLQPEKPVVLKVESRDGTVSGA
In short: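 Compounds were first screened in duplicate at 10 uM against recombinant CYP3A4 produced in insect cells, then actives were run in concentration series. Enzyme activity was measured by fluorescence after 0.33 hour, with acetonitrile as baseline.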

[12] = target: human CYP1A2, CYP1A2 (gene 1544) (UniProt P05177); assay: NVS_ADME_hCYP1A2: NovaScreen (NVS) CYP450-related Enzyme Activity (ADME) Assay for human CYP1A2 (AID 2283102; active means hit-call score of the fitted dose curve at least 0.9, where 1 is the maximum;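 further: potency for inhibition since loss of fluorescence marks reduced CYP1A2 activity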)
human CYP1A2, CYP1A2 (gene 1544), sequence (P05177 whole entry, looked up): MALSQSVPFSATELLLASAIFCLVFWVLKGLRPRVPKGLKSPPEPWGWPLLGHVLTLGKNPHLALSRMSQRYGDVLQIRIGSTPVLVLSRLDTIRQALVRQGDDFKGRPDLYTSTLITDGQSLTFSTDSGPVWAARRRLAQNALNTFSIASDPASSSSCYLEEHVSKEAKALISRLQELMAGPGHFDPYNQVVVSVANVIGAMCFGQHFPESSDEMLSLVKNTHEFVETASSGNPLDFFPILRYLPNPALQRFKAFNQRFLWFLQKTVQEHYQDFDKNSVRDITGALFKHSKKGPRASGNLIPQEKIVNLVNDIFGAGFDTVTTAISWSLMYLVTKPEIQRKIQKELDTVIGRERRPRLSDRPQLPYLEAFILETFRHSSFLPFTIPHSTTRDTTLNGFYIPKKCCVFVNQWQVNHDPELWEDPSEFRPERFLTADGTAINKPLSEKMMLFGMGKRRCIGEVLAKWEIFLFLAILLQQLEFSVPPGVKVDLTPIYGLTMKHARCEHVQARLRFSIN
In short: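 Enzyme activity of insect-cell-expressed human CYP1A2 measured by fluorescence 0.5 h after compound addition, relative to acetonitrile. Compounds first tested in duplicate at 10 uM, actives followed up in concentration series.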

[13] = target: rat CYP1A2, Cyp1a2 (gene 24297) (UniProt P04799); assay: NVS_ADME_rCYP1A2: NovaScreen (NVS) CYP450-related Enzyme Activity (ADME) Assay for rat CYP1A2 (AID 2283115; active means hit-call score of the fitted dose curve at least 0.9, where 1 is the maximum)
In short: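 Cell-free recombinant rat enzyme with fluorogenic substrate, read by fluorescence intensity 1 hour after dosing. Loss of signal versus acetonitrile negative control; primary screen at 10 uM in duplicate, actives followed in concentration series.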

[14] = target: human CYP2B6, CYP2B6 (gene 1555) (UniProt P20813); assay: NVS_ADME_hCYP2B6: NovaScreen (NVS) CYP450-related Enzyme Activity (ADME) Assay for human CYP2B6 (AID 2283101; active means hit-call score of the fitted dose curve at least 0.9, where 1 is the maximum)
human CYP2B6, CYP2B6 (gene 1555), sequence (P20813 whole entry, looked up): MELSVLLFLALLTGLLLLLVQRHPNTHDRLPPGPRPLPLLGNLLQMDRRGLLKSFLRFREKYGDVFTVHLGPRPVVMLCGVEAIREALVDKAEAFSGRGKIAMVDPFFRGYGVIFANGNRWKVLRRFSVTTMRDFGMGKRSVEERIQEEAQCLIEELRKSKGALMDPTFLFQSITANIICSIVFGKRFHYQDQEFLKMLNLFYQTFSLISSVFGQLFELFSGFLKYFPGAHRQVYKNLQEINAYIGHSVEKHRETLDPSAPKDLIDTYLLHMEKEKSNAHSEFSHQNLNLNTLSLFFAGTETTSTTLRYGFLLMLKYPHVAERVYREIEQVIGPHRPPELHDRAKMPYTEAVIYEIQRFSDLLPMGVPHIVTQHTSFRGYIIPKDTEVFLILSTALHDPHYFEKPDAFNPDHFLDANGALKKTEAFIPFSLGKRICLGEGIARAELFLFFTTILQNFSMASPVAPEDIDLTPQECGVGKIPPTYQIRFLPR
In short: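 Fluorescence-based enzyme activity of recombinant human CYP2B6, measured 1 h post-dose against acetonitrile vehicle baseline. Screened at a single concentration of 10 uM in duplicate before concentration-response follow-up.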

[15] = target: human CYP2D6, CYP2D6 (gene 1565) (UniProt P10635); assay: NVS_ADME_hCYP2D6: NovaScreen (NVS) CYP450-related Enzyme Activity (ADME) Assay for human CYP2D6 (AID 2283107; active means hit-call score of the fitted dose curve at least 0.9, where 1 is the maximum)
human CYP2D6, CYP2D6 (gene 1565), sequence (P10635 whole entry, looked up): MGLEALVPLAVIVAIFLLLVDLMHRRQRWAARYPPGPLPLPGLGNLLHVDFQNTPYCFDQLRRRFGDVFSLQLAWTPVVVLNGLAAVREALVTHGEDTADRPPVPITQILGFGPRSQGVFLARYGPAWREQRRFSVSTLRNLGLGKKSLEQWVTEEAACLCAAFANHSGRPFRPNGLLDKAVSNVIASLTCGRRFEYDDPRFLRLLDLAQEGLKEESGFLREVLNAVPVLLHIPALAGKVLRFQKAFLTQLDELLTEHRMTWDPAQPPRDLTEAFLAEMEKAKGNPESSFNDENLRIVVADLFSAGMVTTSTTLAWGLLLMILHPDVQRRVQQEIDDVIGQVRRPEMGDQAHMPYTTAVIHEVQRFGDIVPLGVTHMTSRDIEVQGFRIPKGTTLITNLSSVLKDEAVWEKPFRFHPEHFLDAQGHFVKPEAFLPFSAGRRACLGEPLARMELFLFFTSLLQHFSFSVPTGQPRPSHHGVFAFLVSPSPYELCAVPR
In short: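 Fluorescence readout of recombinant CYP2D6 (insect-cell derived) activity after 1 h incubation with test chemical. Acetonitrile served as baseline, loss-of-signal direction. Single-concentration duplicate screening at 10 uM preceded concentration-response retesting.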

[16] = target: human CYP2J2, CYP2J2 (gene 1573) (UniProt P51589); assay: NVS_ADME_hCYP2J2: NovaScreen (NVS) CYP450-related Enzyme Activity (ADME) Assay for human CYP2J2 (AID 2283106; active means hit-call score of the fitted dose curve at least 0.9, where 1 is the maximum)
human CYP2J2, CYP2J2 (gene 1573), sequence (P51589 whole entry, looked up): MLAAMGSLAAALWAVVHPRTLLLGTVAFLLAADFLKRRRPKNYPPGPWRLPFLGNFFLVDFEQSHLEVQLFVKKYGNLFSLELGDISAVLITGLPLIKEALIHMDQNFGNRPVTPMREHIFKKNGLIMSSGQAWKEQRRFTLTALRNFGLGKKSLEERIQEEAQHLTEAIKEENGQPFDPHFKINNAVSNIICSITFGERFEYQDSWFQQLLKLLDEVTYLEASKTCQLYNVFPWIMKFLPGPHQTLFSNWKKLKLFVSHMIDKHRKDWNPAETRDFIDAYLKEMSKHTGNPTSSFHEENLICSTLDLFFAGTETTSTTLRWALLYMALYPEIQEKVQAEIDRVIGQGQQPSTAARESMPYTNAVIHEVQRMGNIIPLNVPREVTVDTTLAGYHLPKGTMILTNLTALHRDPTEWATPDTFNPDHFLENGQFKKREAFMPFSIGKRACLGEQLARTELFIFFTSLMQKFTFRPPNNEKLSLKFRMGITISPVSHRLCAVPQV
In short: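 Cell-free assay of recombinant CYP2J2 with a fluorogenic substrate, read 1 h after dosing; loss of signal versus acetonitrile. Primary screen at 10 uM in duplicate, then concentration-response up to 20 uM for chemicals passing threshold (e.g., 30% inhibition).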

[17] = target: human CYP4F12, CYP4F12 (gene 66002) (UniProt Q9HCS2); assay: NVS_ADME_hCYP4F12: NovaScreen (NVS) CYP450-related Enzyme Activity (ADME) Assay for human CYP4F12 (AID 2283111; active means hit-call score of the fitted dose curve at least 0.9, where 1 is the maximum)
human CYP4F12, CYP4F12 (gene 66002), sequence (Q9HCS2 whole entry, looked up): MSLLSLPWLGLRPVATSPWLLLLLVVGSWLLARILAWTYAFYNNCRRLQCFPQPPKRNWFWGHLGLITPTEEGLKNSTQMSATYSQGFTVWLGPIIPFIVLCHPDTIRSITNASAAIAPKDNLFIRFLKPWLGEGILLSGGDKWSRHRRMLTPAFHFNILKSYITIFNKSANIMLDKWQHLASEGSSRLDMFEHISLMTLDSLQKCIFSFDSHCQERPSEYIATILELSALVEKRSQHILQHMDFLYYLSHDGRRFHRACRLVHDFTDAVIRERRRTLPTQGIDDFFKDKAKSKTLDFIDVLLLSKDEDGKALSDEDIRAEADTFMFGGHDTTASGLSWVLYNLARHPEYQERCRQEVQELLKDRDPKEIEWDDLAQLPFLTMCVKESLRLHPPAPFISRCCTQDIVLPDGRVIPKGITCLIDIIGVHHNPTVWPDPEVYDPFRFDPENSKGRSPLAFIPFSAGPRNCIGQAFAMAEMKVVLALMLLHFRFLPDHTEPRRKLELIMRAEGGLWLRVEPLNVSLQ
In short: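 Cell-free fluorescence assay of recombinant human CYP4F12 activity on a specific substrate, read 0.5 h after dosing. Primary screen in duplicate at 10 uM, then concentration series for actives; loss of signal fitted against acetonitrile negative control.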

[18] = target: rat CYP2A1, Cyp2a1 (gene 24894) (UniProt P11711); assay: NVS_ADME_rCYP2A1: NovaScreen (NVS) CYP450-related Enzyme Activity (ADME) Assay for rat CYP2A1 (AID 2283114)
In short: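 Recombinant rat CYP2A1, cell-free, fluorogenic substrate turnover read by fluorescence intensity 0.75 h after dosing. Primary screen at 10 uM in duplicate; actives rerun as concentration-response up to 20 uM; loss of signal versus acetonitrile control.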

Measured: AC50

E-selectin (Homo sapiens), sequence (P16581 whole entry, looked up): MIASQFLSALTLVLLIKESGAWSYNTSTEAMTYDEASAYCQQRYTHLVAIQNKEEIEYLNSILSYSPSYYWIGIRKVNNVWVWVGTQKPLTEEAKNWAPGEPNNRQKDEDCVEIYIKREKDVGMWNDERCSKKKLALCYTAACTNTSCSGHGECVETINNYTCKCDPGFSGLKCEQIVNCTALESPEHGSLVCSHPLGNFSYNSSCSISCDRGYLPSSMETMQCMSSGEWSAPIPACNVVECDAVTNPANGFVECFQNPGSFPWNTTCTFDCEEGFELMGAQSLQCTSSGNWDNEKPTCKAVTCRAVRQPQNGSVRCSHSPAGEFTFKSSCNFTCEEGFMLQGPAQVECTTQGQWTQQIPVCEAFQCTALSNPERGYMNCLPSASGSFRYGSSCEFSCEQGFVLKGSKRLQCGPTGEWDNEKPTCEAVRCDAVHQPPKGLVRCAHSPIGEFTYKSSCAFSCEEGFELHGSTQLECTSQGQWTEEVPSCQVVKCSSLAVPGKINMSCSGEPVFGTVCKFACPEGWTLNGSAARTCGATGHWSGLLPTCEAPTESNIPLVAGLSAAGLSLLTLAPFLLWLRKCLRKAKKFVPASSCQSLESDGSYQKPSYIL

CCOc1cc(C(C)(C)C)ccc1C1COC(c2c(F)cccc2F)=N1 (centres undefined)
active: [1] 28.5 µM | [2] 16.5 µM | [3] 36.1 µM | [4] 28.9 µM | [5] 18.6 µM | [6] 11.9 µM | [7] 22.1 µM | [8] 7.62 µM

CC(C)(C)C(=O)C(Oc1ccc(Cl)cc1)n1cncn1 (centres undefined)
inactive: [1] | [2] | [3] | [4] | [5] | [6] | [7]
active: [9] 1.62 µM | [10] 6.98 µM and 4.65 µM | [11] 5.81 µM | [8] 1.32 µM

CC(C)NC(=O)N1CC(=O)N(c2cc(Cl)cc(Cl)c2)C1=O
inactive: [1] | [2] | [3] | [4] | [5] | [6] | [7] | [13]
active: [9] 5.48 µM | [12] 5.75 µM | [10] 4.01 µM | [8] 2.06 µM

CCN(CC)C(=O)C(C)Oc1cccc2ccccc12 (centres undefined)
inactive: [1] | [3] | [4] | [5] | [6] | [7]
active: [2] 1.06 µM | [14] 5.79 µM | [10] 4.54 µM | [8] 1.15 µM

COC(=O)N(C(=O)N1CO[C@@]2(C(=O)OC)Cc3cc(Cl)ccc3C2=N1)c1ccc(OC(F)(F)F)cc1
active: [1] 5.47 µM | [5] 5.25 µM | [6] 7.29 µM | [7] 5.59 µM | [8] 0.102 µM
inactive: [2] | [3] | [4] | [10]

CCOC(=O)C(C)OC(=O)c1cc(Oc2ccc(C(F)(F)F)cc2Cl)ccc1[N+](=O)[O-] (centres undefined)
inactive: [1] | [3] | [4] | [5] | [15]
active: [2] 10 µM | [6] 30.9 µM | [7] 14 µM | [8] 4.01 µM

CC(C)C1(C)N=C(c2ncccc2C(=O)O)NC1=O (centres undefined)
inactive: [1] | [2] | [3] | [4] | [5] | [6] | [7] | [10]

CC(C)=CC1C(C(=O)OCc2coc(Cc3ccccc3)c2)C1(C)C (centres undefined)
inactive: [3] | [7]
active: [1] 20 µM | [2] 16.6 µM | [4] 5.08 µM | [5] 12.7 µM | [6] 15.7 µM | [10] 5.84 µM | [8] 8.7 µM

COCc1cnc(C2=NC(C)(C(C)C)C(=O)N2)c(C(=O)O)c1 (centres undefined)
inactive: [1] | [2] | [3] | [4] | [5] | [6] | [7]
active: [16] 3.83 µM

O=C1C2CC=CCC2C(=O)N1SC(Cl)(Cl)Cl (centres undefined)
inactive: [3] | [7]
active: [2] 26.2 µM | [4] 32.6 µM | [5] 25.3 µM | [6] 28.7 µM | [12] 6.89 µM | [10] 10 µM | [8] 16 µM

CNC(=O)Oc1cccc2ccccc12
inactive: [1] | [2] | [3] | [5] | [7]
active: [4] 15.9 µM | [6] 22.4 µM | [12] 5.35 µM

CCN(CC)c1nc(C)cc(OP(=S)(OC)OC)n1
active: [2] 10.5 µM | [5] 14.1 µM | [6] 37 µM | [14] 4.4 µM | [12] 1.41 µM | [10] 7.09 µM | [8] 0.773 µM
inactive: [1] | [3] | [4] | [7]

CC1(C)C(C=C(Cl)Cl)C1C(=O)OC(C#N)c1cccc(Oc2ccccc2)c1 (centres undefined)
inactive: [1] | [2] | [3] | [4] | [5]
active: [6] 29.4 µM | [7] 6.38 µM | [15] 6.07 µM | [10] 12.8 µM | [8] 7.55 µM

CCCCC(O)(Cn1cncn1)c1ccc(Cl)cc1Cl (centres undefined)
active: [2] 22.5 µM | [6] 29.9 µM | [14] 1.07 µM | [10] 0.554 µM | [17] 2.52 µM | [8] 0.426 µM | [18] 1.3 µM
inactive: [1] | [3] | [4] | [5] | [7]

OC(c1ccc(Cl)cc1)(c1ccc(Cl)cc1)C(Cl)(Cl)Cl
active: [1] 30.7 µM | [2] 27.2 µM | [3] 34.4 µM | [4] 20 µM | [5] 27.9 µM | [6] 15 µM | [7] 31.8 µM | [8] 0.806 µM
inactive: [11]

CCCN(CC)CC1COC2(CCC(C(C)(C)C)CC2)O1 (centres undefined)
inactive: [1] | [3] | [7] | [10]
active: [2] 12.9 µM | [4] 12.2 µM | [5] 12.1 µM | [6] 6.99 µM

N#CN=C1SCCN1Cc1ccc(Cl)nc1
inactive: [1] | [2] | [3] | [4] | [5] | [6] | [7] | [15]
